Source: the supplement of paper PMC9135407
“And” between values parts separate entries of the source, which are not always exact repeats. Equal entries are not always repeated. Structures can show the parent of a compound that is named as a salt. Screen size: about 5,800 compounds; about 620 (11%) showed activity. This is one part of a sample in which actives are shown more often than they occur. A number with no mark means an inactive call.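 The calls were made as follows: active = score above a cut-off or among the top three wells of a plate; in these data no inactive exceeds 0.85.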

Test system: primary human hepatic stellate cells (donor 1)
Assay: scaled lipid accumulation score (0 = DMSO-like, 1 = nortriptyline-like); higher = stronger HSC inactivation (lipid re-accumulation), active = hit call of the paper
Details: 48 h
[1] = library stock concentration: 3.33 mM
[2] = library stock concentration: 10 mM
[3] = library stock concentration: 1 mM
[4] = library stock concentration: 100 uM
[5] = library stock concentration: 6.8 mM

## CS(=O)(=O)c1ccc([C@H](O)[C@@H](COC(=O)CN)NC(=O)C(Cl)Cl)cc1 [Thiamphenicol glycinate]
Library stock concentration: 4.8 mM
  scaled lipid accumulation score: 0.01

## O=C(O)Cn1nnc(-c2cc(N3CCC(Oc4cc(F)ccc4Br)CC3)no2)n1
[1]
  scaled lipid accumulation score: ≤ 0
[2]
  scaled lipid accumulation score: ≤ 0

## CCCCC[C@H](O)/C=C/[C@@H]1[C@@H](C/C=C\CCCC(=O)N(CC)CC)[C@@H](O)C[C@H]1O [Prostaglandin F2.alpha. diethyl amide]
[3]
  scaled lipid accumulation score: ≤ 0

## CCc1cccc(N(C)C(=N)Nc2cccc3ccccc23)c1.Cl
[2]
  scaled lipid accumulation score: 0.912 (active)

## CC1CCC(C(C)C)C(O)C1 (stereo not drawn) [Menthol(-)]
[2]
  scaled lipid accumulation score: ≤ -0.027

## CC1(C)CC(=O)C(C2C3=C(CC(C)(C)CC3=O)Oc3ccccc32)C(=O)C1 (stereo unspecified)
[2]
  scaled lipid accumulation score: ≤ -0.002

## CCCCCC1OC1C/C=C\C/C=C\C/C=C\CCCC(=O)O (stereo unspecified)
[4]
  scaled lipid accumulation score: ≤ -0.021

## CC(=O)c1cnc2ccc(-c3cc(Cl)c(O)c(Cl)c3)nc2c1N[C@H]1CC[C@H](CN(C)C)CC1
Library stock concentration: 80 uM
  scaled lipid accumulation score: 0.258
Library stock concentration: 400 uM
  scaled lipid accumulation score: 0.847
Library stock concentration: 2 mM
  scaled lipid accumulation score: 0.765

## CC(=O)c1cnc2ccc(-c3cc(Cl)c(O)c(Cl)c3)nc2c1N[C@H]1CC[C@H](CN(C)C)CC1.Cl
[2]
  scaled lipid accumulation score: 0.872 (active)

## CCN(CC)CCNC(C(=O)OCCC(C)C)c1ccccc1 (stereo unspecified)
[2]
  scaled lipid accumulation score: 0.521

## Cc1ccc(C(=O)NCCCCCC(=O)Nc2ccccc2N)cc1
[1]
  scaled lipid accumulation score: ≤ -0.009
[2]
  scaled lipid accumulation score: 0.662

## c1ccc2c3c([nH]c2c1)C1C2CCC(C4CCCNC42)N1CC3 (stereo unspecified) [Nitrarine dihydrochloride]
  scaled lipid accumulation score: ≤ 0

## C[C@H](CS)C(=O)N1CCC[C@H]1C(=O)O [Captopril]
  scaled lipid accumulation score: 0.036
[1]
  scaled lipid accumulation score: ≤ 0
Library stock concentration: 9.2 mM
  scaled lipid accumulation score: ≤ -0.006 and ≤ 0
[2]
  scaled lipid accumulation score: ≤ 0

## CCOC(=O)[C@H](CCc1ccccc1)N[C@@H](C)C(=O)N1CCC[C@H]1C(=O)O [Enalapril]
Library stock concentration: 5.3 mM
  scaled lipid accumulation score: ≤ 0

## CCCNC(=O)[C@H]1O[C@@H]1C(=O)N[C@H](C(=O)N1CCC[C@H]1C(=O)OC)C(C)CC (stereo partly specified)
Library stock concentration: 12.6 mM
  scaled lipid accumulation score: 0.868 (active)

## CCOC(=O)[C@H](CCc1ccccc1)N[C@@H](C)C(=O)N1CCC[C@H]1C(=O)O [Enalapril Maleate]
[1]
  scaled lipid accumulation score: 0.026
[2]
  scaled lipid accumulation score: ≤ 0

## C[C@H](CS)C(=O)N1CCC[C@H]1C(=O)O
[2]
  scaled lipid accumulation score: ≤ 0

## CCOC(=O)[C@H](CCc1ccccc1)N[C@@H](C)C(=O)N1CCC[C@H]1C(=O)O
[2]
  scaled lipid accumulation score: ≤ 0

## CCOC(=O)[C@H](CCc1ccccc1)N[C@@H](C)C(=O)N1CCC[C@H]1C(=O)O [Enalapril maleate]
  scaled lipid accumulation score: ≤ 0
[2]
  scaled lipid accumulation score: ≤ 0

## O=C(O)/C(=C\c1c(C(=O)O)[nH]c2cc(Cl)cc(Cl)c12)c1ccccc1
[2]
  scaled lipid accumulation score: 0.017

## N[C@H](C(=O)O)[C@H](Cc1ccccc1)C(=O)O [L-Beta-threo-benzyl-aspartate]
[2]
  scaled lipid accumulation score: ≤ 0

## CC(C)NCC(O)COc1cccc2ccccc12 (racemic) [Propranolol hydrochloride (+/-)]
[5]
  scaled lipid accumulation score: 0.363
[2]
  scaled lipid accumulation score: 0.457

## CC(C)NC[C@H](O)COc1cccc2ccccc12.Cl
Library stock concentration: 16.9 mM
  scaled lipid accumulation score: 1.02 (active)

## CC(C)NC[C@H](O)COc1cccc2ccccc12 [(S)-Propranolol hydrochloride]
[2]
  scaled lipid accumulation score: 0.445

## CC(C)NC[C@@H](O)COc1cccc2ccccc12 [Dexpropranolol hydrochloride]
[5]
  scaled lipid accumulation score: 0.521
[2]
  scaled lipid accumulation score: ≤ 0

## CC(C)NC[C@H](O)COc1cccc2ccccc12 [(S)-(-)-Propranolol hydrochloride]
[2]
  scaled lipid accumulation score: 0.518

## CC(C)NC[C@@H](O)COc1cccc2ccccc12 [(R)-Propranolol hydrochloride]
  scaled lipid accumulation score: 0.415

## CC(C)NC[C@@H](O)COc1cccc2ccccc12 [(R)-(+)-Propranolol hydrochloride]
[2]
  scaled lipid accumulation score: 0.656

## CC(C)NCC(O)COc1cccc2ccccc12 (stereo unspecified) [Propranolol HCl]
[1]
  scaled lipid accumulation score: ≤ 0
[2]
  scaled lipid accumulation score: 0.555

## CC(C)NCC(O)COc1cccc2ccccc12 (stereo unspecified)
[2]
  scaled lipid accumulation score: 0.847

## CC(C)NC[C@H](O)COc1cccc2ccccc12 [(S)-propranolol hydrochloride]
  scaled lipid accumulation score: 0.444

## CC(C)NCC(O)COc1cccc2ccccc12 (stereo unspecified) [Propranolol]
Library stock concentration: 7.7 mM
  scaled lipid accumulation score: 0.676

## CC(C)NCC(O)COc1cccc2ccccc12.Cl (stereo unspecified)
[2]
  scaled lipid accumulation score: 0.882 (active)

## CC(C)NCC(O)COc1cccc2ccccc12 (stereo unspecified) [Propranolol hydrochloride]
  scaled lipid accumulation score: 0.378
[2]
  scaled lipid accumulation score: 0.74

## CCCOc1ccc(/C=C2/SC(=O)NC2=O)cc1 [PIM1/2 Kinase Inhibitor VI]
[1]
  scaled lipid accumulation score: 0.001

## C=CCn1c(=O)n([C@@H]2O[C@H](CO)[C@@H](O)[C@H]2O)c2nc(N)[nH]c(=O)c21
[2]
  scaled lipid accumulation score: 0.047

## CCCCC(C)(C)[C@H](O)/C=C/[C@@H]1[C@@H](C/C=C\CCCC(=O)O)[C@H](O)C[C@H]1O [16,16-dimethyl Prostaglandin F2.beta.]
[3]
  scaled lipid accumulation score: ≤ 0

## CCCCCC=CCC=CC=CC=CC(SCC(NC(C)=O)C(=O)O)C(O)CCCC(=O)O (stereo unspecified) [N-Acetyl-leukotriene E4]
[4]
  scaled lipid accumulation score: 0.032

## c1ccc(N2CCN(Cc3nc4ccccc4[nH]3)CC2)nc1 [ABT 724 trihydrochloride]
[2]
  scaled lipid accumulation score: ≤ -0.001

## O=C(O)CCc1nc2ccccc2[nH]1
[2]
  scaled lipid accumulation score: 0.2

## O=c1c2sc(-c3ccc(F)cc3)cc2ncn1Cc1nc2ccccc2[nH]1
[2]
  scaled lipid accumulation score: 0.756 (active)

## CCCCCCCCCCCCCCCCOP(=O)([O-])OCC[N+](C)(C)C [Miltefosine]
[3]
  scaled lipid accumulation score: ≤ 0
Library stock concentration: 4.9 mM
  scaled lipid accumulation score: ≤ -0.006
[2]
  scaled lipid accumulation score: 0.007

## O=C(NCc1cccc(O)c1)Nc1nc(-c2ccncc2)cs1 [listing 1 of 2 here]
[2]
  scaled lipid accumulation score: 1.02 (active)

## O=C(NCc1cccc(O)c1)Nc1nc(-c2ccncc2)cs1 [listing 2 of 2 here]
[1]
  scaled lipid accumulation score: 0.56

## O=C(NCc1ccccc1)c1csc(Nc2ccncn2)n1 [Thiazovivin]
[1]
  scaled lipid accumulation score: ≤ 0
[2]
  scaled lipid accumulation score: 0.14
